# The campaign covered roughly 48,000 compounds. About 160 (0.33%) were called active. For the sample, actives were picked, then their nearest neighbours and some compounds at random. Unmarked numbers belong to inactive results.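 Rule for the calls: active = survival measured by cellular ATP above 50% at 15 µg/ml in the first screen; inactive = the rest.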
# Assay: protection against thapsigargin ER stress killing – CSM14.1 cells, ATP luminescence, primary screen (AID 1010);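 note: cell death triggered by about 15 µM thapsigargin; ATP read 24 h after thapsigargin was added; plate controls were thapsigargin with DMSO for no effect and DMSO without thapsigargin for full effect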
# Details: CSM14.1 thapsigargin ER stress survival, active compounds read high, screened at 15 µg/mL (by protocol)
row,SMILES,relative survival (cellular ATP)
1,Cc1ccc(N(Cc2c(O)ccc3ccccc23)C(=O)c2cccc([N+](=O)[O-])c2)cc1,-2.5%
2,Cn1cc(/C=C2/SC(=S)N(c3ccccc3)C2=O)c2ccccc21,6.8%
3,COc1cc(C2Nc3ccc(C(=O)c4ccccc4)cc3NC3=C2C(=O)CCC3)cc(OC)c1OC (stereo not drawn),-2.2%
4,O=C(NC(CO)(CO)CO)c1cccc(-c2ccc(O)cc2)c1,-1.2%
5,Cc1ccccc1NC(=S)N1CCN(c2cccc(Cl)c2)CC1,6.6%
6,C/C(CC(=O)Nc1ccc(Nc2ccccc2)cc1)=N\NC(=O)c1ccccc1C,16.5%
7,O=C1/C(=C/c2ccc(F)cc2)SC(=S)N1c1ccc(F)cc1,-1.4%
8,COC(=O)c1ccc(C2Nc3ccccc3NC3=C2C(=O)CC(c2ccccc2)C3)cc1 (stereo not drawn),3.7%
9,C/C(Cn1nnc([N+](=O)[O-])n1)=N/NC(=O)Cc1ccccc1,-8.3%
10,O=C(NCCc1ccccc1)/C(=C/c1ccc(-c2cccc([N+](=O)[O-])c2)o1)NC(=O)c1ccccc1,8.1%
11,CCCOc1ccc(/C=C2\C(=O)NN(c3ccccc3)C2=O)cc1OC,4.3%
12,COC(=O)C1=C(C)NC2=C(C(=O)CC(c3ccc(OC)c(OC)c3)C2)C1c1ccc(OC)c(OC)c1 (stereo not drawn),8.8%
13,C/C(CC(=O)Nc1cccc2ccccc12)=N\NC(=O)c1ccoc1C,5.7%
14,Cc1cc(Cl)ccc1NC(=O)CCc1ccccc1,5.6%
15,CC(=O)C1=C(O)C(=O)N(CC2CCCO2)C1c1ccc(C(C)C)cc1 (stereo not drawn),-5.9%
16,COc1ccc(C2CC(=O)C3=C(C2)Nc2ccccc2NC3c2cccc(C)c2)cc1 (stereo not drawn),102% (active)
17,COc1ccc(N2C(=O)c3ccc(C(=O)Nc4cccc(O)c4)cc3C2=O)cc1,2%
18,COC(=O)C(C)NC(=O)CCC1CCCCC1 (stereo not drawn),4.2%
19,Cn1nc(-c2ccc(Br)cc2)cc1N,-2.2%
20,CCOC(=O)CCc1c(C)nc2c(C)c(-c3ccc(C)cc3)[nH]n2c1=O,8.2%
21,COc1cc(OC)c(C2NC(=S)NC(C)=C2C(=O)Nc2ccc(Cl)cc2)cc1OC (stereo not drawn),7.2%
22,CC(N=Cc1ccccc1O)C12CC3CC(CC(O)(C3)C1)C2 (stereo not drawn),-0.1%
23,COC(=O)c1ccc(/C=C2\SC(=S)N(CCCC(=O)Nc3nccs3)C2=O)cc1,-4%
24,COc1cccc(OCCCCOc2ccccc2OC)c1,6%

row,SMILES,relative survival (cellular ATP)
1,CN(C1=NS(=O)(=O)c2ccccc21)c1ccccc1,3.5%
2,COc1cccc(C(=O)Nc2ccccc2C(F)(F)F)c1,5.4%
3,CC(=O)c1ccc(NC(=S)NC(NC(=O)N(C)C)C(Cl)(Cl)Cl)cc1 (stereo not drawn),-1.5%
4,CCN(C(=O)c1sc(NC(=O)c2ccc(Cl)cc2)c(C#N)c1C)C1CCCCC1,2.3%
5,COc1ccc2ccccc2c1-c1cc(C(=O)NN)[nH]n1,-1%
6,COC(=O)C1=C(C)NC2=C(C(=O)CC(c3ccc(OC)c(OC)c3)C2)C1c1ccccc1OCc1ccccc1 (stereo not drawn),60.6% (active)
7,Cc1c(OCC(=O)N(C)C)ccc2c3c(c(=O)oc12)CCCC3,4.4%
8,CC(=O)Nc1ccc(C(=O)N2CCN(c3ccccc3)CC2)cc1,-6.3%
9,CC(=O)Nc1ccccc1NC(=O)COc1ccc(C)cc1C,6.5%
10,COc1ccc(C2Sc3ccccc3NC3=C2C(=O)c2ccccc23)cc1 (stereo not drawn),5.1%
11,NC(=O)C1(N2CCCCC2)CCN(C(=S)Nc2ccc(Cl)cc2)CC1,-1.2%
12,O=C1S/C(=C/c2ccc(-c3ccc(Cl)cc3Cl)o2)C(=O)N1c1ccccc1,7%
13,CCOc1cc(OCC)cc(C(=O)Nc2cc3nn(-c4ccc(OC)cc4)nc3cc2C)c1,4.3%
14,COc1ccc(C2/C(=C(\O)c3ccc(Cl)cc3)C(=O)C(=O)N2CCCn2ccnc2)cc1 (stereo not drawn),13%
15,COc1ccc(C(=O)Nc2sc3c(c2C(N)=O)CCCC3)cc1,13.7%
16,COc1ccc(/C=C(/NC(=O)c2ccco2)C(=O)Nc2ccc(C(C)=O)cc2)cc1,2.4%
17,O=C(c1ccc(C#CC2(O)CCCCC2)cc1)N1CCN(c2ccccc2Cl)CC1,94.4% (active)
18,O=C1NC(=S)S/C1=C\c1ccccc1OS(=O)(=O)c1ccc([N+](=O)[O-])cc1,3.7%
19,O=C1S/C(=C/c2ccccc2F)C(=O)N1CNc1ccccc1Br,2.5%
20,CC1(C)CC(=O)C2=C(C1)Nc1ccccc1N(C(=O)Cc1ccccc1)C2c1cccc(F)c1 (stereo not drawn),0.5%
21,COc1ccc(/C=C2\SC(=S)N(CC(=O)OCCN(C)C)C2=O)cc1,-6.1%
22,CN(C)CCOC(=O)CCN1C(=O)/C(=C/c2ccc(Cl)cc2Cl)SC1=S,-20.4%
23,O=c1nc2cc3[nH]c4c(=O)c5ccccc5c4[nH]c3cc2n1,12.2%
24,O=C(NC1CCCCCC1)c1ccc([N+](=O)[O-])o1,-27.9%

row,SMILES,relative survival (cellular ATP)
1,COc1ccccc1C(=O)NN1C(=O)/C(=C2/C(=O)N(CC(=O)O)c3ccccc32)SC1=S,25.3%
2,CCc1cccc(C)c1NC(=O)c1ccc(C)c([N+](=O)[O-])c1,0.4%
3,Cc1cc(OCC(=O)Nc2ccccc2C(N)=O)cc(C)c1Cl,2.7%
4,CCOc1cccc(-c2cc(C(=O)N3CCCCCC3)c3ccccc3n2)c1,3.9%
5,CC(=O)Nc1ccc(NC(=O)c2ccccc2-c2ccccc2C(=O)O)cc1,7.5%
6,COCCCN1C(=O)c2cccc3cccc(c23)C1=O,0.8%
7,CC(=O)N(C1=C(Cl)C(=O)c2ccccc2C1=O)c1cccc(Br)c1,11.1%
8,O=C(O)c1ccccc1C(=O)N1CCN(C(=O)c2ccccc2C(=O)O)CC1,-0.9%
9,O=C(O)c1cc(-c2ccc(/C=N/Nc3ccc(Cl)c(Cl)c3)o2)ccc1Cl,-2.2%
10,CCOc1nc(-c2ccccc2)cc(-c2ccc(Br)cc2)n1,1.9%
11,CCCN1C(=O)c2ccccc2NC1c1ccc(O)c(OC)c1 (stereo not drawn),-2.6%
12,COc1ccc(C(=O)NC(N2CCCCC2)C(Cl)(Cl)Cl)cc1OC (stereo not drawn),3.6%
13,COc1ccc(N2C(=O)/C(=C/c3cc(C)n(-c4ccc([N+](=O)[O-])cc4)c3C)C(=O)NC2=S)cc1,-5.8%
14,O=C(CNC(=O)C(c1ccccc1)c1ccccc1)N/N=C/c1cn[nH]c1-c1ccccc1,49.7%
15,O=C(O)CCCNC(=O)c1ccccc1NC(=O)c1ccccc1,7.8%
16,Cc1ccc(N2C(=O)/C(=C/c3sccc3C)SC2=S)cc1,9.2%
17,CCOc1ccc(N2C(=O)CC(NCc3cccnc3)C2=O)cc1 (stereo not drawn),5.5%
18,COc1cc(OC)cc(C(=O)Nc2ccc3nn(-c4ccc(F)cc4)nc3c2)c1,4%
19,COc1cc(NC(=O)c2cc(Cl)c(OC)c(Cl)c2)ccc1NC(=O)c1ccco1,-1.3%
20,CONC(=O)c1ccc(C(=O)c2cc(OC)ccc2OC)cc1,6.5%
21,COc1ccc(C2CC(=O)C3=C(C2)Nc2ccccc2NC3c2cc(F)ccc2F)cc1 (stereo not drawn),-0.8%
22,CCCCS(=O)(=O)CC(O)COc1ccccc1 (stereo not drawn),10.3%
23,O=C(NNC(=O)c1cc(NC(=O)c2ccc([N+](=O)[O-])cc2)cc(C(=O)NNC(=O)c2ccccc2)c1)c1ccccc1,10%
24,O=C(Nc1cccc(F)c1)c1sc2ccccc2c1Cl,1.2%

row,SMILES,relative survival (cellular ATP)
1,O=c1[nH]c(=O)n(-c2ccc(Cl)cc2)c(O)c1/C=C1/C=CC=N1,64.8% (active)
2,NC1=NC(=O)/C(=C/c2ccc(OCc3cccc4ccccc34)cc2)S1,2.9%
3,COc1ccc(C2C3=C(CC(C)(C)CC3=O)Nc3ccccc3N2C(=O)c2ccc(Cl)cc2)cc1OC (stereo not drawn),59.4% (active)
4,OC1(C#Cc2ccccc2)CCN(Cc2ccccc2)CC1,-6%
5,COc1ccc(C2CC(c3cccs3)=NN2c2ccc(F)cc2)cc1OC (stereo not drawn),3.6%
6,CCOc1cc(C=O)cc(I)c1OC(C)C,0.3%
7,CCOCCOCCN1C(=O)c2ccccc2C1=O,6.5%
8,COc1ccc(C2/C(=C(\O)c3ccc(F)cc3)C(=O)C(=O)N2c2nncs2)cc1 (stereo not drawn),-1.4%
9,C/C(=N\NC(=O)c1cccc([N+](=O)[O-])c1)c1cccnc1,2.9%
10,Cc1ccc(NC(=O)CC2Nc3cc(C)c(C)cc3NC2=O)cc1 (stereo not drawn),6.1%
11,O=C(NC(NC(=S)N1CCOCC1)C(Cl)(Cl)Cl)c1cccc([N+](=O)[O-])c1 (stereo not drawn),0.9%
12,COc1ccc(NC(=O)c2cccc(N3C(=O)c4ccc(C(=O)Nc5ccc(OC)cc5)cc4C3=O)c2)cc1,0.4%
13,CCO/N=C1/CC(c2ccccc2)Cc2onc(C)c21 (stereo not drawn),13.2%
14,CCn1c(C(O)c2cc(OC)ccc2OC)nc2ccccc21 (stereo not drawn),1.7%
15,Cc1nnc(N2C(=O)c3ccc(-c4nc5ccccc5c(=O)o4)cc3C2=O)s1,5.9%
16,CCSc1nnc2c(n1)OC(c1ccc(-c3ccc(Cl)cc3)o1)Nc1ccccc1-2 (stereo not drawn),4.5%
17,CCCCOc1ccccc1C1Nc2ccccc2NC2=C1C(=O)CC(c1ccc(OC)c(OC)c1)C2 (stereo not drawn),76.5% (active)
18,CCOc1ccc(/C=N/N2CCN(c3ccccc3OC)CC2)cc1OC,5.2%
19,O=C(/C=C/c1ccccc1Cl)c1ccc(NC(=O)c2cccs2)cc1,1.3%
20,NC(=O)c1c(NC(=O)c2ccccc2F)sc2c1CCCCCC2,57.3% (active)
21,CC1(C)Nc2ccc(OC(=O)c3ccccc3Br)cc2-c2c1ssc2=S,-1%

# Source: PubChem BioAssay AID1010 (Sanford-Burnham Center for Chemical Genomics, 2008)
